The results in this text go back to PubChem BioAssay (NCATS).

“And” between values parts separate entries of the source, which are not always exact repeats. Identical values can stand only once. Records with an inconclusive call do not appear. A structure can be active in one record and inactive in another. The source made the active and inactive calls. Unless noted, calls come from the whole dose curve; as a rule, active = well fitted curve in the direction sought with a large enough effect; inconclusive = small, poorly fitted or top-dose-only effect, or another doubt; inactive = no such curve, though single readings can be large; an effect the other way counts as inactive or inconclusive. Starred links: 1 amine or outer side, 2 acyl side, 3 side chain; linkers in the order of their positions; H or OH if unused. Positions of bridges follow the written chain, without caps; N, C: chain ends. Non-standard residues stand in square brackets, D forms with d. Residues, ends and D or L forms follow the SMILES beside them. *: point of attachment. X2 = NC1=C[C@@H](O)C[C@H]([C@H](N[*:1])C(=O)[*:2])N1; ΔAla(3-NHCONH2) = NC(=O)NC=C(N)C(=O)O; β3hOrn = NCCC[C@H](N)CC(=O)*; Dap = NC[C@H](N)C(=O)O

The target in assay [1] is Cytochrome P450 2C9 (Homo sapiens) (UniProt P11712). Put plainly: qHTS Assay for Inhibitors and Substrates of Cytochrome P450 2C9 (AID 883). For activity change, negative = inhibition: % is set by controls: 0 for no effect and ±100 for the full control effect. Note: nearly all actives have a fitted effect of over 60% in size. Note: potency is the fitted concentration of half-maximal effect. Put shortly: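 CYP2C9 deoxyluciferin hydroxylation, 37C, 60 min with NADPH regeneration; 10nM enzyme, 100uM Luciferin-H (KM). Glo detection reagent stopped reaction; luminescence normalized to sulphaphenazole (57uM) full inhibition.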
Sequence of Cytochrome P450 2C9 (Homo sapiens) (P11712 whole entry, looked up): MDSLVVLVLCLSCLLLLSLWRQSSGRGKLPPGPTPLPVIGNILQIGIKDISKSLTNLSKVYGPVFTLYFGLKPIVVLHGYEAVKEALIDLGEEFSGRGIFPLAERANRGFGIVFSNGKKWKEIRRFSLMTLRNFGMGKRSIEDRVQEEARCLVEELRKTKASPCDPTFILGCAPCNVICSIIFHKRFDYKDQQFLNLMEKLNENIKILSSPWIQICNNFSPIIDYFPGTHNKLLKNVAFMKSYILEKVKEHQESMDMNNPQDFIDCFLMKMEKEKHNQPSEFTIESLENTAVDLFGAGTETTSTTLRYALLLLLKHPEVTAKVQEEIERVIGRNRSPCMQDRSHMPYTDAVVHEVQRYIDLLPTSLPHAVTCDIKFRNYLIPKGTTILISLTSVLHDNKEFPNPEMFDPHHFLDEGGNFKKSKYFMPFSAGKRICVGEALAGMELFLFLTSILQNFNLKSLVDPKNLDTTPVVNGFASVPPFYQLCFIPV
In general terms: In qHTS, concentration-response curves come from the screen itself.

The nature of assay [2]: qHTS profiling of the MIPE4 collection as inhibitors of Plasmodium falciparum (3D7) proliferation (AID 743344; call rule not given here;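 note: scaled between DMSO vehicle wells and 0.29 µM artemisinin as full inhibition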). Conditions: P. falciparum 3D7 in erythrocytes, SYBR Green DNA fluorescence, 72 h; at 28.5 µM (top of the series). Put shortly:
(§1)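 Parasite DNA was quantified by SYBR Green I fluorescence (ex 485, em 535 nm) after overnight lysis in saponin/Triton buffer at room temperature. Cultures at 0.3% parasitemia and 2.5% hematocrit were first exposed to compound for 72 h at 37 C; signals were normalised to artemisinin (0.29 uM) and vehicle wells.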

The nature of assay [3]: qHTS profiling of the MIPE4 collection as inhibitors of Plasmodium falciparum (DD2) proliferation (AID 743345; call rule not given here). To be noted: P. falciparum Dd2 in erythrocytes, SYBR Green DNA, 72 h; at 28.5 µM (top of the series). Put shortly:
as §1

The nature of assay [4]: qHTS profiling of the MIPE4 collection as inhibitors of Plasmodium falciparum (DD2) proliferation (Rep 2) (AID 743346; call rule not given here). Conditions: P. falciparum Dd2 in erythrocytes, SYBR Green DNA, 72 h; at 28.5 µM (top of the series). Put shortly: as §1
Assay [5] addresses Cytochrome P450 3A4 (Homo sapiens) (UniProt P08684). Put plainly: qHTS Assay for Inhibitors and Substrates of Cytochrome P450 3A4 (AID 884). For activity change, negative = inhibition: % is set by controls: 0 for no effect and ±100 for the full control effect. Note: nearly all actives have a fitted effect of over 50% in size. Note: potency is the fitted concentration of half-maximal effect. In short, it runs like this:
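Luminescent readout of luciferin produced by CYP3A4 (20 nM) dealkylation of Luciferin-PPXE, 25 uM (its KM). NADPH-driven reaction ran 60 min at RT after 10 min compound preincubation; data scaled to 57 uM ketoconazole as 100% inhibition.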

The target is the same in assay [6]. Put plainly: qHTS Assay for Activators of Cytochrome P450 3A4 (AID 885). Note: nearly all actives have a fitted effect of over 65% in size. In short, it runs like this: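 Luminescent readout of luciferin formed from 25 uM Luciferin-PPXE (KM level) by 20 nM CYP3A4 in 200 mM KPO4, with 60 min NADPH-driven reaction at room temperature after 10 min compound exposure. Ketoconazole (57 uM) defined 100% inhibition.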
For assay [7], the target named is Cytochrome P450 2D6 (Homo sapiens) (UniProt P10635). Put plainly: qHTS Assay for Inhibitors and Substrates of Cytochrome P450 2D6 (AID 891).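 Note: luciferin methyl ether substrate demethylated by CYP2D6 with NADPH regeneration; % is set by controls: 0 for no effect and ±100 for the full control effect; nearly all actives have a fitted effect of over 60% in size.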 Put shortly: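 Luminescent read-out of luciferin formed by 5 nM human CYP2D6 demethylating 30 uM Luciferin-ME EGE (Km level) over 60 min at room temperature after NADPH regeneration addition. Data normalized to full inhibition by 1.43 uM quinidine.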
Sequence of Cytochrome P450 2D6 (Homo sapiens) (P10635 whole entry, looked up): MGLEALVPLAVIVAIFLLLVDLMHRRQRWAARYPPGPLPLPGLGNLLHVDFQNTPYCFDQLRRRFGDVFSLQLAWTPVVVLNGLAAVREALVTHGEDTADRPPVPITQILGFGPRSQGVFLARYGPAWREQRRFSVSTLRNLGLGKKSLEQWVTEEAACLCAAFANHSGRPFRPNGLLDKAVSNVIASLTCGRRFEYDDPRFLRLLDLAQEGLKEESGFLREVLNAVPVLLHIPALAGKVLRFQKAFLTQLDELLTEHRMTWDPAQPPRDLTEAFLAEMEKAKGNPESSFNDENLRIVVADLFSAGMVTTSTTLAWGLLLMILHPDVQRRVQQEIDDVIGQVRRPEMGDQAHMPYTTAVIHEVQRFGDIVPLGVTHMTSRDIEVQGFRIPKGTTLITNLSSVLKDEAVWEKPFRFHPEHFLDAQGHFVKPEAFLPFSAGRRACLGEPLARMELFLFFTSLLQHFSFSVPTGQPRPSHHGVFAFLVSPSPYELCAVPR

Assay [8] concerns the target Cytochrome P450 2C19 (Homo sapiens) (UniProt P33261). As to the kind of experiment: qHTS Assay for Inhibitors and Substrates of Cytochrome P450 2C19 (AID 899). Note: % is set by controls: 0 for no effect and ±100 for the full control effect; nearly all actives have a fitted effect of over 60% in size. Put shortly:
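In 50mM KPO4, the reaction held 5nM enzyme and KM-level (10uM) Luciferin-H EGE; it ran 60 min at 37C after NADPH regeneration and a 10 min compound preincubation. Luminescence values were scaled to 57uM ketoconazole as complete inhibition.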

Sequence of Cytochrome P450 3A4 (Homo sapiens) (P08684 whole entry, looked up): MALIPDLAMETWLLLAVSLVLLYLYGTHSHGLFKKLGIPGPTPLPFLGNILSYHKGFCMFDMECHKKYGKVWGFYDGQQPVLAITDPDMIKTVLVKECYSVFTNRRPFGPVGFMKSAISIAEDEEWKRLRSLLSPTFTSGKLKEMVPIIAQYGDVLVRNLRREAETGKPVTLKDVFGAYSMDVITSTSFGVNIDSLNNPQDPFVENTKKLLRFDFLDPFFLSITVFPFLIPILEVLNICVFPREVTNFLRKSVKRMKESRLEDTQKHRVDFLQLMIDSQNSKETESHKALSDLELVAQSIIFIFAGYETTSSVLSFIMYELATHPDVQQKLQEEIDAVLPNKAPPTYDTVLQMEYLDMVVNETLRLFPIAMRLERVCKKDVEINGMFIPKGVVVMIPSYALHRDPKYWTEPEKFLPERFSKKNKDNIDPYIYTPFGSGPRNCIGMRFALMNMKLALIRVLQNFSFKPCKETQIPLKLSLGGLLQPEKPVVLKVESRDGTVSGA
Sequence of Cytochrome P450 2C19 (Homo sapiens) (P33261 whole entry, looked up): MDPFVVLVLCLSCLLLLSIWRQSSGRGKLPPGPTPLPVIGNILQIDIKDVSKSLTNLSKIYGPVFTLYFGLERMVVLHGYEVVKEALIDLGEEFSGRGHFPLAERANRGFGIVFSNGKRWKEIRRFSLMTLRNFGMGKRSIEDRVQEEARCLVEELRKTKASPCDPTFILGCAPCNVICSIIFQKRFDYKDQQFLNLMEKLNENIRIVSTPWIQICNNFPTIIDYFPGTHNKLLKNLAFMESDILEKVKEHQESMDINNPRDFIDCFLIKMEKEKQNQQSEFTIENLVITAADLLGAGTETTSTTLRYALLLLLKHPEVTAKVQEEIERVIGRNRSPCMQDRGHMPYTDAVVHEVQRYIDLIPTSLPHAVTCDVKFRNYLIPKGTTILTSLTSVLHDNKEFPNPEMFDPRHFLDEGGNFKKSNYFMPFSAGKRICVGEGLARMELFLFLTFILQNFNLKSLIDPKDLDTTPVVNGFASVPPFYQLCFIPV

Consider `CC(C)CO/N=C1/[C@H]2O[C@@H]2[C@@H](O)[C@H]2[C@H]1CCn1c(=O)n(-c3ccccc3)c(=O)n12`, for which the Potency entry in assay [1] is “inactive”.

`CC(=O)NCC1CN(c2ccc(N3CCOCC3)c(F)c2)C(=O)O1` (configuration not stated) returned a parasite growth, % of DMSO control in assay [2] of 91.2%. This compound also returned a parasite growth remaining, % of DMSO control (lower = more inhibition) in assay [3] of 94.2%. In assay [4], the parasite growth, % of control (lower = inhibition) came to 75.9%.

Take `C=C(C)C(=O)OCC1CN2C(CCC(C)C2c2ccc(Br)cc2)C(=O)O1` (configuration not stated): the Potency result in assay [1], in assay [7] and in assay [8] was “inactive” throughout. In assay [5], the Potency is 3.16 µM (active). For the same compound, the activity change, negative = inhibition in assay [5] is -21.6% [at 11.4 µM] (inactive). In assay [6], the activity change, positive = activation was -55% [at 11.4 µM] (inactive) and -73.8% [at 11.4 µM] (inactive).

Consider `CC(=O)OCC1OC(c2cc(C)cc(C)c2)C=CC1OC(C)=O` (configuration not stated), for which the Potency entry in assay [1] and in assay [7] was “inactive” each time. For the same compound, in assay [5], the Potency is 3.16 µM (active). The activity change, positive = activation in assay [6] is -86.4% [at 11.4 µM] (inactive).

Consider `COc1ccc(-c2ccc3c(n2)CCCN3C[C@H](O)CN2CCCc3nc(C)c(C)cc32)cc1`, for which the Potency in assay [1] is 3.98 µM (active).

On to `O=C1C[C@@H](O)[C@@H](O)[C@H]2[C@@H]3C(=O)N(Cc4ccccc4)C(=O)[C@@H]3CC[C@H]12`, for which, in assay [1], the Potency entry is “inactive”.

In the case of `COC(=O)C1=C(C)N(Cc2ccccc2)C2=C(C(C)=O)C(c3ccccc3)[C@@](O)(C(=O)OC)C(=O)N2C1c1ccccc1` (some centres not stated), the Potency result in assay [1], in assay [7] and in assay [8] was “inactive” throughout. Moreover, the Potency in assay [5] is 3.98 µM (active). The activity change, negative = inhibition in assay [5] is -19% [at 11.4 µM] (inactive). Further, in assay [6], the activity change, positive = activation was -79.4% [at 11.4 µM] (inactive).

`CC(=O)OC[C@@H]1O[C@@H](O/N=C2/C[C@@H](O)[C@@H](O)[C@@H]3[C@@H]4C(=O)N(C5CCCCC5)C(=O)[C@H]4CC[C@@H]23)[C@H](OC(C)=O)[C@H](OC(C)=O)[C@@H]1OC(C)=O`: the Potency entry in assay [1] is “inactive”.

As for `C=CCCC/C=C(/C)C(OCc1ccc(OC)cc1)C(CC/C=C(\C)C(N)=O)OC` (configuration not stated), the Potency entry in assay [1] was “inactive”. Further, the Potency in assay [5] was 3.98 µM (active). For the same compound, the activity change, positive = activation in assay [6] was -96.8% [at 11.4 µM] (inactive).

For the compound `CCOC(=O)N/N=C1/C[C@@H](O)[C@@H](O)[C@@H]2[C@@H]3C(=O)N(c4cccc(Oc5ccccc5)c4)C(=O)[C@H]3CC[C@@H]12`, the Potency entry in assay [1] was “inactive”.

In turn, `CC(C)(C)OC(=O)N[C@@H](Cc1ccc(O[S+](=O)([O-])c2cccc3cnccc23)cc1)C(=O)Nc1ccc(-c2ccccc2)cc1` registered a parasite growth, % of DMSO control in assay [2] of 5.81%. In addition, the parasite growth remaining, % of DMSO control (lower = more inhibition) in assay [3] is 8.82%. In assay [4], the parasite growth, % of control (lower = inhibition) was found to be 13.9%.

`NCCC[C@H](N)CC(=O)N[C@H]1CNC(=O)[C@H]([C@H]2C[C@H](O)C=C(N)N2)NC(=O)C(=CNC(N)=O)NC(=O)[C@H](CO)NC(=O)[C@H](CO)NC1=O` (β3hOrn-[Dap]SS[ΔAla(3-NHCONH2)][X2]; lactam 1-C) registered a parasite growth, % of DMSO control in assay [2] of 96%. In addition, in assay [3], the parasite growth remaining, % of DMSO control (lower = more inhibition) was 96%. For the same compound, the parasite growth, % of control (lower = inhibition) in assay [4] stood at 133%.

Compound `CN(C(=O)OC(C)(C)C)[C@@H](Cc1ccc(O[S+](=O)([O-])c2cccc3cnccc23)cc1)C(=O)N1CCN(C(=O)OCc2ccccc2)CC1` yielded a parasite growth, % of DMSO control in assay [2] of 5.7%. The compound further showed a parasite growth remaining, % of DMSO control (lower = more inhibition) in assay [3] of 6.02%. Moreover, the parasite growth, % of control (lower = inhibition) in assay [4] came out at 18.5%.

For `CC1CCC2C(=O)N3C(CCC(C)[C@@H]3c3cccc(N4CCOCC4)c3)C(=O)N2C1c1cccc(Br)c1` (some centres not stated), the results for the Potency in assay [1] and in assay [5] were 2.51 µM (active) and 0.0251 µM (active), respectively. The activity change, positive = activation in assay [6] was -62% [at 11.4 µM] (inactive). Moreover, the Potency result in assay [7] is “inactive”.

As for `Cc1cc2c(nc1C)CCCN2C[C@H](O)CN1CCCc2nc(-c3ccc(Br)cc3)ccc21`, the Potency in assay [1] is 2.51 µM (active); in assay [5] it was 3.98 µM (active). In addition, the activity change, positive = activation in assay [6] was -65% [at 11.4 µM] (inactive) and -47.8% [at 11.4 µM] (inactive).

Regarding `COc1ccc(S(=O)(=O)N(CCO)c2ccccc2CN(C)CC=Cc2ccc(Cl)cc2)cc1`, the parasite growth, % of DMSO control in assay [2] turned out to be 6.17%. Moreover, in assay [3], the parasite growth remaining, % of DMSO control (lower = more inhibition) was found to be 26.4%. In addition, the parasite growth, % of control (lower = inhibition) in assay [4] is 18.1%.

Regarding `C[C@H]1CC[C@H]2C(=O)N[C@H](Cc3ccccc3)C(=O)N2[C@@H]1c1ccccc1`, in assay [1], the Potency result is “inactive”. Besides, in assay [5], the Potency was 2.51 µM (active). Moreover, the activity change, positive = activation in assay [6] was -99.1% [at 11.4 µM] (inactive).

`CN([C@@H](Cc1ccc(O[S+](=O)([O-])c2cccc3cnccc23)cc1)C(=O)N1CCN(C(=O)OCc2ccccc2)CC1)[S+](=O)([O-])c1cccc2cnccc12` yielded a parasite growth, % of DMSO control in assay [2] of 4.76%. In addition, the parasite growth remaining, % of DMSO control (lower = more inhibition) in assay [3] came to 6.72%. For the same compound, the parasite growth, % of control (lower = inhibition) in assay [4] amounted to 26.8%.

For the compound `COC(=O)NC(/C(C(=O)OC)=C(\C)NCc1ccccc1)c1cccc(F)c1` (configuration not stated), the Potency result in assay [1] is “inactive”. Moreover, the activity change, negative = inhibition in assay [5] is -19.8% [at 11.4 µM] (inactive).

In the case of `COc1ccc(OC[C@@H](CO)OC)cc1`, the Potency result in assay [1] is “inactive”.

For `CCOC(=O)[C@]1(C(NC(=O)OC)c2cccc(F)c2)CCCC1=O` (some centres not stated), the Potency entry in assay [1] was “inactive”. For the same compound, in assay [5], the activity change, negative = inhibition was -16.9% [at 11.4 µM] (inactive).
